Data: PMC7862700, “An all-to-all approach to the identification of sequence-specific readers for epigenetic DNA modifications on cytosine”

What was measured:
Assay in all cases: DAPPL (digital affinity profiling via proximity ligation, sequencing); 10 mM Tris-HCl pH 7.5, 50 mM NaCl, 1 mM DTT, 4% glycerol, room temperature, 30 min; GST-TFs on glutathione beads, 16-mer random dsDNA library, 0.1% formaldehyde crosslink after washing; high values mean tight binding
FLI1 = molecular target: T1, FLI1 (Homo sapiens, UniProt Q01543 1-452); conditions: protein: recombinant; tags: N-terminal GST; dsDNA, one strand shown
T1 sequence: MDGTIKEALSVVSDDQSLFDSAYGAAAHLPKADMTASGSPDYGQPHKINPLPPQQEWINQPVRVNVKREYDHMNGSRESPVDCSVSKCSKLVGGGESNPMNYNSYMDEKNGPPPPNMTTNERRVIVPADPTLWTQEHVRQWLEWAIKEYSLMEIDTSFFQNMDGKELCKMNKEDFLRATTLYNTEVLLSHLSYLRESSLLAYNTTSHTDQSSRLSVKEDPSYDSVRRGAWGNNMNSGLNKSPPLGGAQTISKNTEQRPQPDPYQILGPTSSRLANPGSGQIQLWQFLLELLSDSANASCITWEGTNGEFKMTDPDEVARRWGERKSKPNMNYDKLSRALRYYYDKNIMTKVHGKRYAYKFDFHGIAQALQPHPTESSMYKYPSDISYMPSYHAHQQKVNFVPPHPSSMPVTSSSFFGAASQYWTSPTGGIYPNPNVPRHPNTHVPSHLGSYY
Procedure, shortened: (§1)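 Each value of binding signal is a hexamer's read frequency for a factor divided by the same hexamer's frequency in the tag-only sample. Barcoded, bead-captured GST fusions of human transcription factors made in yeast were pooled with that sample and incubated with 200 nmole of a random double-stranded 16-mer DNA library in Tris/NaCl/DTT/glycerol buffer at room temperature for 30 min. Washing, 0.1% formaldehyde crosslinking, proximity ligation, PCR and Illumina NextSeq500 sequencing followed.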

ELK1 = molecular target: T2, ELK1 (Homo sapiens, UniProt P19419 1-428); conditions: protein: recombinant; tags: N-terminal GST; dsDNA, one strand shown
T2 sequence: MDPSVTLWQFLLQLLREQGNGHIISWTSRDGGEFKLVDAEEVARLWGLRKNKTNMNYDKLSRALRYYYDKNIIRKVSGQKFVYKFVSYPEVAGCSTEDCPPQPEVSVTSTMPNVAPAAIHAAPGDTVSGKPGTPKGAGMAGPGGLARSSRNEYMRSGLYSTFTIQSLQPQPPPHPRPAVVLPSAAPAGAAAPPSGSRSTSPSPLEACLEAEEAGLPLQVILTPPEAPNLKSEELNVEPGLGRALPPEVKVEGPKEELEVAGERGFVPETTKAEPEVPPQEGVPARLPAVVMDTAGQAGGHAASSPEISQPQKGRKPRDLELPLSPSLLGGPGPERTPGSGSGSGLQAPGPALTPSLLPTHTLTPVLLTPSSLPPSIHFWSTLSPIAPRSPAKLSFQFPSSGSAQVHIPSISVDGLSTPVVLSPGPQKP
Procedure, shortened: as §1

GABPA = molecular target: T3, GABPA (Homo sapiens, UniProt Q06546 1-454); conditions: protein: recombinant; tags: N-terminal GST; dsDNA, one strand shown
T3 sequence: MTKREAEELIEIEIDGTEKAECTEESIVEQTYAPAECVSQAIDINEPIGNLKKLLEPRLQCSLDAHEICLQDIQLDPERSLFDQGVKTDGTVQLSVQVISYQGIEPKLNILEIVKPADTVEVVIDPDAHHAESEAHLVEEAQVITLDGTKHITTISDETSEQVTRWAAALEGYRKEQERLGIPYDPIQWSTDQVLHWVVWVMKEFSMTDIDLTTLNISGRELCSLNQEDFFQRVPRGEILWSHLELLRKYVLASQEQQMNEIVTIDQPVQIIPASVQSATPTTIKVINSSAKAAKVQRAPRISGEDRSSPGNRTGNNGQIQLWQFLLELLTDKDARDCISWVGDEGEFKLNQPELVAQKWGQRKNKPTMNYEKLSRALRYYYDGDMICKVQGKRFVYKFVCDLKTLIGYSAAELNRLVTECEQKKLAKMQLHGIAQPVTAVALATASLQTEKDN
Procedure, shortened: as §1

ERG = molecular target: T4, ERG (Homo sapiens, UniProt P11308 1-479); conditions: protein: recombinant; tags: N-terminal GST; dsDNA, one strand shown
T4 sequence: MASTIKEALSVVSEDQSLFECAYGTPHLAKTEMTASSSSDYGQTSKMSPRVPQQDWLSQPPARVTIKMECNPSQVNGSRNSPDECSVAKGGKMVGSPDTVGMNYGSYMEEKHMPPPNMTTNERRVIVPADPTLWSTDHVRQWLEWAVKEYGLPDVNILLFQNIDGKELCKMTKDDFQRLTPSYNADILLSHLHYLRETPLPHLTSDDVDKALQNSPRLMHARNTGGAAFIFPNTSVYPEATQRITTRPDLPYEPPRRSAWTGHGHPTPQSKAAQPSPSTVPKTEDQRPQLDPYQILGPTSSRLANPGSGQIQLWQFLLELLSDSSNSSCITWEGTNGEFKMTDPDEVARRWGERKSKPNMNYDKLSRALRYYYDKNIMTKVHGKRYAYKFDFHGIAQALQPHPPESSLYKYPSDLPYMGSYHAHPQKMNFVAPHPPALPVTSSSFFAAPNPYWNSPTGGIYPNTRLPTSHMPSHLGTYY
Procedure, shortened: as §1

ELF1 = ELF1 (Homo sapiens, UniProt P32519 1-619); conditions: protein: recombinant; tags: N-terminal GST; dsDNA, one strand shown
Sequence of ELF1 (P32519 whole entry): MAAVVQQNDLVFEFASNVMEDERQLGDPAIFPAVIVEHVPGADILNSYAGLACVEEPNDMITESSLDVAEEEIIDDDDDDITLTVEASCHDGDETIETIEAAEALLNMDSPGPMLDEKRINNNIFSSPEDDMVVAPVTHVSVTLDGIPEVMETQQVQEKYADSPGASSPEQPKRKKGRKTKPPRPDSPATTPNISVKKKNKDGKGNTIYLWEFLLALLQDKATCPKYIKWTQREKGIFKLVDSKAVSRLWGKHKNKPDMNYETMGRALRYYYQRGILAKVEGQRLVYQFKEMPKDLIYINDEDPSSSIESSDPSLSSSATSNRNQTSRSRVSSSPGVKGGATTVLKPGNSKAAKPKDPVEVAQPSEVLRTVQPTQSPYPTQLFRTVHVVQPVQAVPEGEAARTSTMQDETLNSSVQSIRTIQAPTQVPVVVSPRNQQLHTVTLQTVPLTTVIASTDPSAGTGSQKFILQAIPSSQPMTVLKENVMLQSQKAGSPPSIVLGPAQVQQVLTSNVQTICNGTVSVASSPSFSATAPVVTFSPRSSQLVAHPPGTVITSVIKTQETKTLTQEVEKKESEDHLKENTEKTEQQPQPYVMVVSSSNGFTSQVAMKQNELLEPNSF
Procedure, shortened: as §1

EHF = molecular target: T5, EHF (Homo sapiens, UniProt Q9NZC4 1-300); conditions: protein: recombinant; tags: N-terminal GST; dsDNA, one strand shown
T5 sequence: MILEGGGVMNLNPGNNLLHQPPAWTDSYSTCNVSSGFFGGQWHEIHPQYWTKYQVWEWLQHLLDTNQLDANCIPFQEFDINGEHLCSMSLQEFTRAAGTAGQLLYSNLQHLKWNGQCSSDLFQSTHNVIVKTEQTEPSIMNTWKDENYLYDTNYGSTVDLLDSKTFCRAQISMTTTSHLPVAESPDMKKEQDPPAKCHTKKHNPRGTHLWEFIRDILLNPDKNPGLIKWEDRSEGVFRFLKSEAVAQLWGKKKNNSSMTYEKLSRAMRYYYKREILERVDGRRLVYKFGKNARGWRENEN
Procedure, shortened: as §1

SPI1 = SPI1 (Homo sapiens, UniProt P17947 1-270); conditions: protein: recombinant; tags: N-terminal GST; dsDNA, one strand shown
Procedure, shortened: as §1

SPIB = SPIB (Homo sapiens, UniProt Q01892 1-262); conditions: protein: recombinant; tags: N-terminal GST; dsDNA, one strand shown
Sequence of SPIB (Q01892 whole entry): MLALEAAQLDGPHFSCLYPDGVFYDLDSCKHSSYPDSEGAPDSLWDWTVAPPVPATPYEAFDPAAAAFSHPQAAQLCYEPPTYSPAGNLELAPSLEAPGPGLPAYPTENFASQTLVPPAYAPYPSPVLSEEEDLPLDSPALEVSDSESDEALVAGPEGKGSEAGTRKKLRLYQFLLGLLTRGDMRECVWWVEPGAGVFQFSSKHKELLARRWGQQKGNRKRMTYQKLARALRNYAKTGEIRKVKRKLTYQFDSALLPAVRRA
Procedure, shortened: as §1

ELK3 = molecular target: T6, ELK3 (Homo sapiens, UniProt P41970 1-407); conditions: protein: recombinant; tags: N-terminal GST; dsDNA, one strand shown
T6 sequence: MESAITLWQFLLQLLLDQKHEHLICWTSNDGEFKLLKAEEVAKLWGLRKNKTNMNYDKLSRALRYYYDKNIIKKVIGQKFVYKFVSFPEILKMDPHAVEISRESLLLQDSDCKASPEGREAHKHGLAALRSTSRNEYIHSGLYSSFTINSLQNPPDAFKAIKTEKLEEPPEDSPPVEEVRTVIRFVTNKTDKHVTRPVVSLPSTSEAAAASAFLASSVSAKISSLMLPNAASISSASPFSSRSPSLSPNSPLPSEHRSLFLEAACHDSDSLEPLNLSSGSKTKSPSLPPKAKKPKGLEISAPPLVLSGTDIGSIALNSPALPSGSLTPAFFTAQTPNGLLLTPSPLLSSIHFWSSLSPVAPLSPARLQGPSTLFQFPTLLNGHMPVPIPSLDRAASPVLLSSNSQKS
Procedure, shortened: as §1

FEV = molecular target: T7, FEV (Homo sapiens, UniProt Q99581 1-238); conditions: protein: recombinant; tags: N-terminal GST; dsDNA, one strand shown
T7 sequence: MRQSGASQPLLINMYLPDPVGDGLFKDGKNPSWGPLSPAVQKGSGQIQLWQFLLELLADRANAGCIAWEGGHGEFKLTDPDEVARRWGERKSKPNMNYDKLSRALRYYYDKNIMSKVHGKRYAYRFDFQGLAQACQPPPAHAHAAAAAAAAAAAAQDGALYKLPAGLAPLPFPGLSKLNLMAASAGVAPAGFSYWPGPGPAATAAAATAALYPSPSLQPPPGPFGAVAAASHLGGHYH
Procedure, shortened: as §1

ETV5 = ETV5 (Homo sapiens, UniProt P41161 1-510); conditions: protein: recombinant; tags: N-terminal GST; dsDNA, one strand shown
Sequence of ETV5 (P41161 whole entry): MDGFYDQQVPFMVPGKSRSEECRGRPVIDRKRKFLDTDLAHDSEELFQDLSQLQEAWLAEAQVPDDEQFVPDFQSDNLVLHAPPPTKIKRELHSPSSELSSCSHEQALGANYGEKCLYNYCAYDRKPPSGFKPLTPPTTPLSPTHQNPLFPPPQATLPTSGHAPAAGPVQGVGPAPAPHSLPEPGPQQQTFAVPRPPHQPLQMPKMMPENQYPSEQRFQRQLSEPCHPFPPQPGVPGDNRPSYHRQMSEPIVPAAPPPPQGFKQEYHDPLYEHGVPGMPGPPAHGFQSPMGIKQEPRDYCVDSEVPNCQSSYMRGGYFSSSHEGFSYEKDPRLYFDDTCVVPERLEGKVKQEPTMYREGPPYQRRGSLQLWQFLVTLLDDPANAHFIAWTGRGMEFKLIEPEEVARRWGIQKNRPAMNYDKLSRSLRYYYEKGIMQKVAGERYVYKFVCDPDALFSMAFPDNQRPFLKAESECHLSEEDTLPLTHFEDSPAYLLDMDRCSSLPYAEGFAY
Procedure, shortened: as §1

HSF1 = HSF1 (Homo sapiens, UniProt Q00613 1-529); conditions: protein: recombinant; tags: N-terminal GST; chain copies: 3; dsDNA, one strand shown
Sequence of HSF1 (Q00613 whole entry): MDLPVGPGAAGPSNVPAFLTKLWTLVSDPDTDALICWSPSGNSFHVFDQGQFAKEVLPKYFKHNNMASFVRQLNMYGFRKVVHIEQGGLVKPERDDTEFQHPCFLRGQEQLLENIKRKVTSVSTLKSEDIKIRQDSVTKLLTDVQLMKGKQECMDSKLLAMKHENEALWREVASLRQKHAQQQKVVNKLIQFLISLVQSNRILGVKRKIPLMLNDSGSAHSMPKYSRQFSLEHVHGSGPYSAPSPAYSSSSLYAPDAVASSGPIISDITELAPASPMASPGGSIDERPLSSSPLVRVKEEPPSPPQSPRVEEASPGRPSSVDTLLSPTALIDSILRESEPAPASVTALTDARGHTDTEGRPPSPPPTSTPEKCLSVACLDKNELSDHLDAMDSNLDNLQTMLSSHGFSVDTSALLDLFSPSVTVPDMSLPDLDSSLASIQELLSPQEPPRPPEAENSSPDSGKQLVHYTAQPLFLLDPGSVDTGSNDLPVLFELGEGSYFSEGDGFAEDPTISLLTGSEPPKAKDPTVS
Procedure, shortened: as §1

SPIC = molecular target: T8, SPIC (Homo sapiens, UniProt Q8N5J4 1-248); conditions: protein: recombinant; tags: N-terminal GST; dsDNA, one strand shown
T8 sequence: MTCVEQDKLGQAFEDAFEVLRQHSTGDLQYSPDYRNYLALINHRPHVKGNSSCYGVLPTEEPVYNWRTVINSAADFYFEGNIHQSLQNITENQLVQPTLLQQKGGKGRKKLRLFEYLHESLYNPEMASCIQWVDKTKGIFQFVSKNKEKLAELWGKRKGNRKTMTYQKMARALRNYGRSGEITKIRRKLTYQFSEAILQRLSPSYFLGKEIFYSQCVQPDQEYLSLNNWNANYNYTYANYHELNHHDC
Procedure, shortened: as §1

ELF4 = ELF4 (Homo sapiens, UniProt Q99607 1-663); conditions: protein: recombinant; tags: N-terminal GST; dsDNA, one strand shown
Sequence of ELF4 (Q99607 whole entry): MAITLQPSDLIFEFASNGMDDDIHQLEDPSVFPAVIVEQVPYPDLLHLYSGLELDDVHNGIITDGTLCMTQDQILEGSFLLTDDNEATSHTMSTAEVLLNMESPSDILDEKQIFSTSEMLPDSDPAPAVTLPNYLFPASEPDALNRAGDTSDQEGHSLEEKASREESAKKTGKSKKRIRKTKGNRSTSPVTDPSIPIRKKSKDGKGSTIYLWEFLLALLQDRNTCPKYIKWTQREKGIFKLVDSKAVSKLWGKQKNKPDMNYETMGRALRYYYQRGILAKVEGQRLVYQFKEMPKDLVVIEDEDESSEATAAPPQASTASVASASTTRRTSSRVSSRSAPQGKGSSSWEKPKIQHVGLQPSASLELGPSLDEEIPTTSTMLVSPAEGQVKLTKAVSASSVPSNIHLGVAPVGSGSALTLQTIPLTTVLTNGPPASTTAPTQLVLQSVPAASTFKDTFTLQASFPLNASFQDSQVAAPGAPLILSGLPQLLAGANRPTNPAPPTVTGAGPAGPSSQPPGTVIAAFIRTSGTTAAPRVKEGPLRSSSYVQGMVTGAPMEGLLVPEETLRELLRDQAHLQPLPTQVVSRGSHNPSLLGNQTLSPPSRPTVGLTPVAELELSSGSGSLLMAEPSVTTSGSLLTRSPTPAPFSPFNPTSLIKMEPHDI
Procedure, shortened: as §1

ELK4 = molecular target: T9, ELK4 (Homo sapiens, UniProt P28324-2 1-405); conditions: protein: recombinant; tags: N-terminal GST; dsDNA, one strand shown
T9 sequence: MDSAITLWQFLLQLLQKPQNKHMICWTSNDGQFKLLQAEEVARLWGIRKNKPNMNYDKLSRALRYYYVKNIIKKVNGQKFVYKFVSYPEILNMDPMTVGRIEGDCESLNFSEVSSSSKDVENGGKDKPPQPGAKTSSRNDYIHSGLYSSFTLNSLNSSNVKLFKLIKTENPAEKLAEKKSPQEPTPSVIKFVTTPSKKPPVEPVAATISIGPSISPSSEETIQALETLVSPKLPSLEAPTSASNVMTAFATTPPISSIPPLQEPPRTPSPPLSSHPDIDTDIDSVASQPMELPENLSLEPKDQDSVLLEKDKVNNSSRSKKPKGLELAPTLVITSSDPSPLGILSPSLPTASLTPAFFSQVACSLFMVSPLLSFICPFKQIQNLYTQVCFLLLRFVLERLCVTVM
Procedure, shortened: as §1

ETV2 = molecular target: T10, ETV2 (Homo sapiens, UniProt O00321 1-342); conditions: protein: recombinant; tags: N-terminal GST; dsDNA, one strand shown
T10 sequence: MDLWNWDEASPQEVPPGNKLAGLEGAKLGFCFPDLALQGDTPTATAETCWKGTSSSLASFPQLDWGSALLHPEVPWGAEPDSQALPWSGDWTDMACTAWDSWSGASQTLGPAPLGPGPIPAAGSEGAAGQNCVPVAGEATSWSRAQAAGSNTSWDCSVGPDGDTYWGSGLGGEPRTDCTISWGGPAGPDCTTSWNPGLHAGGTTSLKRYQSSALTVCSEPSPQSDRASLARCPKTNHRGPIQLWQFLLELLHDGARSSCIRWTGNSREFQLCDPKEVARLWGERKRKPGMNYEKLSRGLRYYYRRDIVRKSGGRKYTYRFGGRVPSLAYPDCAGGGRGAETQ
Procedure, shortened: as §1

ELF3 = molecular target: T11, ELF3 (Homo sapiens, UniProt P78545 1-371); conditions: protein: recombinant; tags: N-terminal GST; dsDNA, one strand shown
T11 sequence: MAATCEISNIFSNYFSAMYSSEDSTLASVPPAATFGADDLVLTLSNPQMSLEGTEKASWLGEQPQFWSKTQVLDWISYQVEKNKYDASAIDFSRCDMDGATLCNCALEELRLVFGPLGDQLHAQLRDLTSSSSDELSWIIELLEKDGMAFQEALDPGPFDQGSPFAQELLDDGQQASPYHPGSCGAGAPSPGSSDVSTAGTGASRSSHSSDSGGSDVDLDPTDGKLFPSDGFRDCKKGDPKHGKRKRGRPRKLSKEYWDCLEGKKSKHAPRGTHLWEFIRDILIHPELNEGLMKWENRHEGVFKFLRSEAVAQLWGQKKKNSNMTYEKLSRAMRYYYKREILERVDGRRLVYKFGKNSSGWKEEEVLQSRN
Procedure, shortened: as §1

CRX = CRX (Homo sapiens, UniProt O43186 1-299); conditions: protein: recombinant; tags: N-terminal GST; dsDNA, one strand shown
Sequence of CRX (O43186 whole entry): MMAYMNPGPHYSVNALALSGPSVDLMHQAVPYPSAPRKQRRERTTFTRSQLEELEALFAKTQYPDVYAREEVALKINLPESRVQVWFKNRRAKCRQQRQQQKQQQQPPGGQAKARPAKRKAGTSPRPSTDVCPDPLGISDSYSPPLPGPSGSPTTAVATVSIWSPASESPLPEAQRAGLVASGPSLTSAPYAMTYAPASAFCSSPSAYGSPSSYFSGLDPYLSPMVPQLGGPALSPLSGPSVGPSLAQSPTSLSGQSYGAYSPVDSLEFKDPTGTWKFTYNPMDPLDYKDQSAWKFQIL
Procedure, shortened: as §1

ETV1 = ETV1 (Homo sapiens, UniProt P50549 1-477); conditions: protein: recombinant; tags: N-terminal GST; dsDNA, one strand shown
Sequence of ETV1 (P50549 whole entry): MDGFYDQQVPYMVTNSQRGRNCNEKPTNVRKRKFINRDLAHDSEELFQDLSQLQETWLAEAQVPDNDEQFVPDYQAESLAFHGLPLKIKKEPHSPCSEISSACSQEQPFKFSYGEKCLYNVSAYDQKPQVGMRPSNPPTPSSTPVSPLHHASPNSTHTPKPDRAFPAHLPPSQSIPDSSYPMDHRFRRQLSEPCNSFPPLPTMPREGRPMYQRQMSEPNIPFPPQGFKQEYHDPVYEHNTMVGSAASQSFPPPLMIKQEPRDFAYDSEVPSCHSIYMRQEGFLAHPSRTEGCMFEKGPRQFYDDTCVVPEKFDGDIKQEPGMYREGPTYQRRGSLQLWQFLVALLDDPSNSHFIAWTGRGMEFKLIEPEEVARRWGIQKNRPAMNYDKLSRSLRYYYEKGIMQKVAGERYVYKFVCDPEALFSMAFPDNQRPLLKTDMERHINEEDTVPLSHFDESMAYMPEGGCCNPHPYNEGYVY
Procedure, shortened: as §1

Sequence: CCTGGA
- binding signal (FLI1): 1.53 fold enrichment (6-mer frequency, TF over GST control)
- binding signal (ELK1): 1.44 fold enrichment (6-mer frequency, TF over GST control)
- binding signal (GABPA): 1.43 fold enrichment (6-mer frequency, TF over GST control)
- binding signal (ERG): 1.45 fold enrichment (6-mer frequency, TF over GST control)
- binding signal (ELF1): 1.4 fold enrichment (6-mer frequency, TF over GST control)
- binding signal (EHF): 1.44 fold enrichment (6-mer frequency, TF over GST control)
- binding signal (SPI1): 1.21 fold enrichment (6-mer frequency, TF over GST control)
- binding signal (SPIB): 1.5 fold enrichment (6-mer frequency, TF over GST control)
- binding signal (ELK3): 1.39 fold enrichment (6-mer frequency, TF over GST control)
- binding signal (FEV): 1.27 fold enrichment (6-mer frequency, TF over GST control)
- binding signal (ETV5): 1.47 fold enrichment (6-mer frequency, TF over GST control)
- binding signal (HSF1): 1.77 fold enrichment (6-mer frequency, TF over GST control)
- binding signal (SPIC): 1.42 fold enrichment (6-mer frequency, TF over GST control)
- binding signal (ELF4): 1.47 fold enrichment (6-mer frequency, TF over GST control)
- binding signal (ELK4): 1.38 fold enrichment (6-mer frequency, TF over GST control)
- binding signal (ETV2): 1.51 fold enrichment (6-mer frequency, TF over GST control)
- binding signal (ELF3): 1.12 fold enrichment (6-mer frequency, TF over GST control)
- binding signal (CRX): 1.41 fold enrichment (6-mer frequency, TF over GST control)
- binding signal (ETV1): 1.41 fold enrichment (6-mer frequency, TF over GST control)
